This passage reports residual activity results from ChEMBL document CHEMBL2218924, “A broad activity screen in support of a chemogenomic map for kinase signalling research and drug discovery” (Biochem J, 2013).

In assay [1] the target is Insulin receptor (Homo sapiens) (UniProt P06213). As to conditions: at 10 µM.
Assay [2] has the same target. As to conditions: at 1 µM.
Assay [3] has the same target. The conditions noted are these: at 10 µM. The source holds these as a separate data set.
In assay [4] the target is Interleukin-1 receptor-associated kinase 1 (Homo sapiens) (UniProt P51617). As to conditions: at 1 µM.
Chain of Interleukin-1 receptor-associated kinase 1 (Homo sapiens) (P51617 whole entry, looked up): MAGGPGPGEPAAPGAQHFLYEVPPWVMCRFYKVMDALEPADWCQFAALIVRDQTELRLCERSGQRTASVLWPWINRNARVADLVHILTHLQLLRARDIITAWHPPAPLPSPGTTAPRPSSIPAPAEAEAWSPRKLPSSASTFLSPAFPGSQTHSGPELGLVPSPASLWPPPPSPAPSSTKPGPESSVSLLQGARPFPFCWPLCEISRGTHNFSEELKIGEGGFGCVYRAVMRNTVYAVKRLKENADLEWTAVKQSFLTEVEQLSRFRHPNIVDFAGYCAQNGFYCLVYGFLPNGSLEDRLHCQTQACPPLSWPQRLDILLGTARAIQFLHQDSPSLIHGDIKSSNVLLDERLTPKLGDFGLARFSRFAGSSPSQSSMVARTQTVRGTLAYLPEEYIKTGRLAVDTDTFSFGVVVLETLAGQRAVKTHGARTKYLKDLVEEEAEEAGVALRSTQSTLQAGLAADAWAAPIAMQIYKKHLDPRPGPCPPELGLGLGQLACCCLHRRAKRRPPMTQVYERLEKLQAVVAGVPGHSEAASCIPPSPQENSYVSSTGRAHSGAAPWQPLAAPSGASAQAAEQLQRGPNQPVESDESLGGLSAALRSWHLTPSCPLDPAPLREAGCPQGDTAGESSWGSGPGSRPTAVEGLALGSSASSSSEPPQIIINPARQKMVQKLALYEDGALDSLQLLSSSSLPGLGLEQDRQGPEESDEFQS
Assay [5] shares this target. As to conditions: at 10 µM.
For assay [6], the target named is T1, Interleukin-1 receptor-associated kinase 4 (Homo sapiens) (UniProt Q9NWZ3).
T1 sequence (whole entry): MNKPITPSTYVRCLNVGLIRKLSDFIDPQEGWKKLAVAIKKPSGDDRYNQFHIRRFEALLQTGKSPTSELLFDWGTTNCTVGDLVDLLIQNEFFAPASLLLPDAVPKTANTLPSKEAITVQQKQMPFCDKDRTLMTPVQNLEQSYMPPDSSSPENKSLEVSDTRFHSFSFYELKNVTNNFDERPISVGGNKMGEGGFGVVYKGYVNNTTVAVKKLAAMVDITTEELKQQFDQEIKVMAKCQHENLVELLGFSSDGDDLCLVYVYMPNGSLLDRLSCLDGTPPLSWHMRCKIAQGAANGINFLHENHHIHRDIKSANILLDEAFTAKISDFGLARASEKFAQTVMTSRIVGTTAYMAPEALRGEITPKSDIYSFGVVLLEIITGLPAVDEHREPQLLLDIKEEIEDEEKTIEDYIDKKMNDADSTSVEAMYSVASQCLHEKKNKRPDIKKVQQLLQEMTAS
The conditions noted are these: at 1 µM.

Assay [7] addresses T1, Interleukin-1 receptor-associated kinase 4 (Homo sapiens). The conditions noted are these: at 10 µM.
Assay [8] addresses Insulin receptor-related protein (Homo sapiens) (UniProt P14616). As to conditions: at 1 µM.
Assay [9] has the same target. As to conditions: at 10 µM.
Assay [10] deals with T2, Tyrosine-protein kinase ITK/TSK (Homo sapiens) (UniProt Q08881).
T2 sequence (whole entry): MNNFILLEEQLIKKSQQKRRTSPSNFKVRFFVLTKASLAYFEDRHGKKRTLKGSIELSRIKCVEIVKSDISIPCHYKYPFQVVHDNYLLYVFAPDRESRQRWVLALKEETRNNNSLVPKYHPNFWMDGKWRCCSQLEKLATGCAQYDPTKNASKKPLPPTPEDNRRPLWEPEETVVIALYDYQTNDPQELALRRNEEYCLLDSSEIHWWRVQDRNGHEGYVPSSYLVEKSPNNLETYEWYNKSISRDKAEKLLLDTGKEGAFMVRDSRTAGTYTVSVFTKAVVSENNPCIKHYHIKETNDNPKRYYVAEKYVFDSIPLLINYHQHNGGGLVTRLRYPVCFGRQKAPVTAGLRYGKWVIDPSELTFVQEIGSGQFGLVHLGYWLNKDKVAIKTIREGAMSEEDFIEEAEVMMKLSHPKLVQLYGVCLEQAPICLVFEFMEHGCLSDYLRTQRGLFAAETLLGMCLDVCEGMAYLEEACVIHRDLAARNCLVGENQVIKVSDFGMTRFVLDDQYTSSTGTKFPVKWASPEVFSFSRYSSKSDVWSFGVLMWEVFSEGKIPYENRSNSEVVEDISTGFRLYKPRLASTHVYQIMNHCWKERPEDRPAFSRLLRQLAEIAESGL
The conditions noted are these: at 1 µM.

The target of assay [11] is T2, Tyrosine-protein kinase ITK/TSK (Homo sapiens). As to conditions: at 10 µM.
Assay [12] concerns the target Tyrosine-protein kinase JAK2 (Homo sapiens) (UniProt O60674). As to conditions: at 1 µM.
Assay [13] has the same target. As to conditions: at 10 µM.
Assay [14] has as its target T3, Tyrosine-protein kinase JAK3 (Homo sapiens) (UniProt P52333).
T3 sequence (whole entry): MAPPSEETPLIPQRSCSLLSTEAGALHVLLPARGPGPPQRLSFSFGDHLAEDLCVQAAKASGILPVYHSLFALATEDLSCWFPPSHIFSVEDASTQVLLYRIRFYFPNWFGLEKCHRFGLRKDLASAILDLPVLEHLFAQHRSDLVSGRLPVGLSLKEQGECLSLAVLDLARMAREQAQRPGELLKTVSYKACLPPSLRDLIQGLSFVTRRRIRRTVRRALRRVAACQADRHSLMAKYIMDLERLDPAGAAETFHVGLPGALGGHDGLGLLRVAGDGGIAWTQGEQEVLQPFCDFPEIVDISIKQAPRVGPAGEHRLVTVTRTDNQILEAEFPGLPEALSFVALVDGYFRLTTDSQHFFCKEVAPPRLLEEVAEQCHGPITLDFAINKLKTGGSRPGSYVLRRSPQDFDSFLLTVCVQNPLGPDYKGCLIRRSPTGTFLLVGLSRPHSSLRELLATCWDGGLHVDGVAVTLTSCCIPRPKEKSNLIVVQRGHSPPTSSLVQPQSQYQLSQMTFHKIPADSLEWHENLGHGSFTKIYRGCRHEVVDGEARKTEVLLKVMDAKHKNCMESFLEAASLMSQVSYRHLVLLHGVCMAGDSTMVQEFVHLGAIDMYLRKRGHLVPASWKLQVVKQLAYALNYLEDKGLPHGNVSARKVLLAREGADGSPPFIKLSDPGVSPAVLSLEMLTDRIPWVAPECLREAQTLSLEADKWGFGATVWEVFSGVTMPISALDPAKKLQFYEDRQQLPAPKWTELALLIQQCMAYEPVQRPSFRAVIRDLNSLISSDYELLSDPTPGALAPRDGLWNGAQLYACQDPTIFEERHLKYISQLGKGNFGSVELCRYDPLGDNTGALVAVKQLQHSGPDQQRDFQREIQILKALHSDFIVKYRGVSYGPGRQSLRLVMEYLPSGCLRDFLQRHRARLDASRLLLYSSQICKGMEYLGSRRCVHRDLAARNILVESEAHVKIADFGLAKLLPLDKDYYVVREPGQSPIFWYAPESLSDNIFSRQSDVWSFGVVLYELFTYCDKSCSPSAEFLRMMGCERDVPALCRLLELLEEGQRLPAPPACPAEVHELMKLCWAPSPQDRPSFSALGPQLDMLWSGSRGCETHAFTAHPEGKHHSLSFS
The conditions noted are these: at 1 µM.

The target in assay [15] is T3, Tyrosine-protein kinase JAK3 (Homo sapiens). The conditions noted are these: at 10 µM.
Assay [16] concerns the target Mitogen-activated protein kinase 8 (Homo sapiens) (UniProt P45983). As to conditions: at 1 µM.
For assay [17] the target is unchanged. The conditions noted are these: at 10 µM.
Assay [18] has as its target Mitogen-activated protein kinase 9 (Homo sapiens) (UniProt P45984). As to conditions: at 1 µM.
Assay [19] has the same target. As to conditions: at 10 µM.
The target of assay [20] is Mitogen-activated protein kinase 10 (Homo sapiens) (UniProt P53779). The conditions noted are these: at 1 µM.
Chain of Mitogen-activated protein kinase 10 (Homo sapiens) (P53779 whole entry): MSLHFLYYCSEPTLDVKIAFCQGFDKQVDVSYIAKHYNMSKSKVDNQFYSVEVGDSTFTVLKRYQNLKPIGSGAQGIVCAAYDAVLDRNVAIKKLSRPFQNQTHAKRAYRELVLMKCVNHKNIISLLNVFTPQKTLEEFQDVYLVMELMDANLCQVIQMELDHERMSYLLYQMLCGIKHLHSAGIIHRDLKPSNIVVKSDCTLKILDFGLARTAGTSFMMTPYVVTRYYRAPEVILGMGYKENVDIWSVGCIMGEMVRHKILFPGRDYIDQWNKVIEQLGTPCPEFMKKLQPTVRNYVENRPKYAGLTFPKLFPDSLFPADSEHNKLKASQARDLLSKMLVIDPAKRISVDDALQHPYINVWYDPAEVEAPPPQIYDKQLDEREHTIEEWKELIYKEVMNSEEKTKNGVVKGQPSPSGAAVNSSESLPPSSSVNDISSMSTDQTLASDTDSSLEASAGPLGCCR

Chain of Tyrosine-protein kinase JAK2 (Homo sapiens) (O60674 whole entry): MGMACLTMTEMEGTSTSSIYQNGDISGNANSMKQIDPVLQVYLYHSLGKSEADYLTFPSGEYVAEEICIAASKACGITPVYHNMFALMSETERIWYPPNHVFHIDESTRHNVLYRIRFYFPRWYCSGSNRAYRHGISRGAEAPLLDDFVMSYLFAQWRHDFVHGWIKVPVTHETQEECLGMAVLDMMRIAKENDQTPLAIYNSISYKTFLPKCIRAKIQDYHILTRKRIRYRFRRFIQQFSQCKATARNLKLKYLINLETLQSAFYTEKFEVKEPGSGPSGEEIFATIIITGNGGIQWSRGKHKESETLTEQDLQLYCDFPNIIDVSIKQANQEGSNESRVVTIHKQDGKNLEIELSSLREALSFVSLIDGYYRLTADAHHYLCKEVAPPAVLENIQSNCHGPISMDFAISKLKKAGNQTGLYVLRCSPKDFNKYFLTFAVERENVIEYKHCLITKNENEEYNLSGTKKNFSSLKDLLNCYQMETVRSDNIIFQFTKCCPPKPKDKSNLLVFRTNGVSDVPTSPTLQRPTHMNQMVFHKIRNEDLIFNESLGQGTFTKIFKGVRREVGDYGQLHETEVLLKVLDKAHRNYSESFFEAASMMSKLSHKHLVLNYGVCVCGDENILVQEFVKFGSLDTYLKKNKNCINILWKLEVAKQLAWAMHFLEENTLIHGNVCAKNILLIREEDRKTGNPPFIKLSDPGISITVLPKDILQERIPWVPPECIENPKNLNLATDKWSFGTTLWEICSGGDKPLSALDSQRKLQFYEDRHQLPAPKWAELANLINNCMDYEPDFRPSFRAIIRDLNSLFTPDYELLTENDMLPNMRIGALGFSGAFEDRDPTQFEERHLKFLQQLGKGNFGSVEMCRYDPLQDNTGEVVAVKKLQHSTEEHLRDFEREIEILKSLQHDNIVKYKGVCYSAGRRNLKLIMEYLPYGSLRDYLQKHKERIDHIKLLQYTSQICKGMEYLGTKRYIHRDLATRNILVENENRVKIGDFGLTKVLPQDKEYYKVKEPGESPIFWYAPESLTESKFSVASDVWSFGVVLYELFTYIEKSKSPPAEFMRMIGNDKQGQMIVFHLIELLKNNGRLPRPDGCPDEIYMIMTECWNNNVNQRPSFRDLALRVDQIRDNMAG
Chain of Mitogen-activated protein kinase 9 (Homo sapiens) (P45984 whole entry, looked up): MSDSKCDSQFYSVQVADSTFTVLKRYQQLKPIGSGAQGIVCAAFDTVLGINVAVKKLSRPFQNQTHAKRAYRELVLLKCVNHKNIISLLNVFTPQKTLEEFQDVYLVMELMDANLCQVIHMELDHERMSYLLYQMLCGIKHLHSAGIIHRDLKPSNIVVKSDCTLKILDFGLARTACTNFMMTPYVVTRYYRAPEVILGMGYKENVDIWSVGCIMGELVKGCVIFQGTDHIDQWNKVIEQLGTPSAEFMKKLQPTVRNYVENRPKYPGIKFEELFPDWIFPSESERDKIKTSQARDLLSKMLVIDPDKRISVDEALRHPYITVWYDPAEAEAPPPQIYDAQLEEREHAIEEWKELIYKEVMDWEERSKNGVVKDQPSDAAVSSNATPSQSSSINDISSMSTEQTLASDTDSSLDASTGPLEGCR
Chain of Insulin receptor (Homo sapiens) (P06213 28-758 limits assumed): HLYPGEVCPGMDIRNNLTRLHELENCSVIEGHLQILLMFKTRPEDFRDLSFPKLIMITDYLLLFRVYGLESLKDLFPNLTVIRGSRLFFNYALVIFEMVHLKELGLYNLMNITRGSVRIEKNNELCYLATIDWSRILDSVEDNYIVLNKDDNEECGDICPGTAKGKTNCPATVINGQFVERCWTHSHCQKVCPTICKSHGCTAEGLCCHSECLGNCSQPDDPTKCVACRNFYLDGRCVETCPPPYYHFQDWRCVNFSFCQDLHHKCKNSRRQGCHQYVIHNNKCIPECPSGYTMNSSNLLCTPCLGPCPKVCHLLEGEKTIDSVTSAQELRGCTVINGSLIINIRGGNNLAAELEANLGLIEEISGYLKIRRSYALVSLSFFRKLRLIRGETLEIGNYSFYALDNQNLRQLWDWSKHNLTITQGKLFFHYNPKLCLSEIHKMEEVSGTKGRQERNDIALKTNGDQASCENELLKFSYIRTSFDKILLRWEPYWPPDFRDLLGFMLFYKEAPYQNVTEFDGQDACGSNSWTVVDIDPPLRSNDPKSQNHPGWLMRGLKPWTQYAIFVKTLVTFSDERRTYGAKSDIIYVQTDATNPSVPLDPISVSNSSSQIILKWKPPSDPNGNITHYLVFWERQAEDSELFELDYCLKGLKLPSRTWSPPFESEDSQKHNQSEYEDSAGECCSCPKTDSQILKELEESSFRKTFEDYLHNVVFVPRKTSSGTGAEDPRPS
Chain of Insulin receptor (Homo sapiens) (P06213 763-1382 limits assumed): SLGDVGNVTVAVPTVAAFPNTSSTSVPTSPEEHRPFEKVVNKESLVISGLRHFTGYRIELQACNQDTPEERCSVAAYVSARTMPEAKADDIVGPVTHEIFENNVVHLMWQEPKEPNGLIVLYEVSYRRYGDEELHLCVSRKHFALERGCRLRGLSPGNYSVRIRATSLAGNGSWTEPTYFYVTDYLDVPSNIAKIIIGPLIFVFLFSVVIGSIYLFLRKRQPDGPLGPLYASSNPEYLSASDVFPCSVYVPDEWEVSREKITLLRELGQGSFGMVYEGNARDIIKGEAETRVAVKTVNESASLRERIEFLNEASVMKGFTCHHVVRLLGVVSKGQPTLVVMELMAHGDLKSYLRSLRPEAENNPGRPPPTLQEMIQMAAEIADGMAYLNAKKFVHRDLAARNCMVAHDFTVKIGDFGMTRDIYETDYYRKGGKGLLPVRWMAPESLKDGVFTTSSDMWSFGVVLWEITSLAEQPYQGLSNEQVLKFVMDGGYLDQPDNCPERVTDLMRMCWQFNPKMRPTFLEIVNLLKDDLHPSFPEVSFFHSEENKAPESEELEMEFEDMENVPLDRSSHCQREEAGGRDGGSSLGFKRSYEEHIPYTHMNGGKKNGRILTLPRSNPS
Chain of Mitogen-activated protein kinase 8 (Homo sapiens) (P45983 whole entry): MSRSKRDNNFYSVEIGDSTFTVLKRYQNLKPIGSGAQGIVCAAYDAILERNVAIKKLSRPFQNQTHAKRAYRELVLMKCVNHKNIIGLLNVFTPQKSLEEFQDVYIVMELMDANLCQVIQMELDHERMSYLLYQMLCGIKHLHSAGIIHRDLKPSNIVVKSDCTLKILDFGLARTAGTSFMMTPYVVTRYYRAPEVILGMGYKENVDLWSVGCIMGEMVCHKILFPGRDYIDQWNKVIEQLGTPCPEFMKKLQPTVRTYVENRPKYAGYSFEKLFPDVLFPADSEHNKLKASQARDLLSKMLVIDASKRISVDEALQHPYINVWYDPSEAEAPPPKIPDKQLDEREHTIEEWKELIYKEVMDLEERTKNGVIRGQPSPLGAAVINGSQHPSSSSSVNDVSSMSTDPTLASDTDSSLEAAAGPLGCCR

As to `O=C1NC(=O)c2c1c1c3ccccc3[nH]c1c1[nH]c3cc(Br)ccc3c21`, the residual activity in assay [1] came to 88%; in assay [2], 103%; in [3], 95%; in assay [4], 106%; in [5], 107%; in assay [6], 92%. In addition, the residual activity amounted to 76% in assay [7]; 97% in [8]; 84% in assay [9]; 102% in assay [10]; 97% in assay [11]; 97% in assay [12]. For the same compound, the residual activity in assay [13] is 106%; in assay [14], 94%; in assay [15], 96%; in assay [16], 110%; in assay [17], 98%; in assay [18] it was 110%. The residual activity in assay [19] came to 121%; in assay [20], 77%.

`CC(C)n1cnc2/c(=N/c3cccc(Cl)c3)nc(NCCO)[nH]c21`: the residual activity in assay [1] amounted to 36%; in assay [2] it was 68%; in assay [3], 17%; in [4], 76%; in [5], 34%; in assay [6] it was 44%. Besides, the residual activity in assay [7] came to 14%; in [8], 96%; in assay [9], 35%; in assay [10] it was 76%; in [11], 22%; in assay [12], 92%. Besides, the residual activity in assay [13] was found to be 89%; in assay [14] it was 111%; in assay [15], 81%; in assay [16], 103%; in assay [17], 89%; in assay [18] it was 97%. Besides, the residual activity came out at 105% in [19] and 64% in [20].

In the case of `COc1cc2ncnc(Nc3ccc(Oc4ccccc4)cc3)c2cc1OC`, the residual activity in assay [1] came to 98%; in [2], 93%; in assay [3], 91%; in assay [4], 87%; in assay [5] it was 79%; in assay [6], 98%. The residual activity in [7] came out at 79%; in assay [8], 82%; in assay [9] it was 81%; in [10] it was 86%; in assay [12] it was 118%; in assay [13], 148%. Further, the residual activity in assay [14] was determined as 93%; in assay [15], 113%; in assay [16], 106%; in assay [17] it was 110%; in [18] it was 121%; in assay [19], 98%. Further, the residual activity in assay [20] came out at 83%.

For the compound `COc1cc2ncc(-c3ccccc3)nc2cc1OC`, the residual activity in assay [8] stood at 137%; in assay [9], 80%; in assay [14], 92%; in assay [15] it was 58%; in assay [20] it was 99%.

As for `O=C1NC(=O)/C(=C\c2ccc3nccnc3c2)S1`, the residual activity in assay [1] is 94%; in [2] it was 103%; in [3] it was 97%; in assay [4] it was 76%; in [5], 35%; in assay [6], 104%. The residual activity in assay [7] stood at 91%; in assay [8], 127%; in [9], 58%; in assay [10] it was 97%; in assay [11], 91%; in assay [12], 108%. The residual activity amounted to 94% in assay [13]; 86% in [14]; 67% in assay [15]; 104% in assay [16]; 87% in assay [17]; 108% in assay [18]. The residual activity in assay [19] was determined as 96%; in [20], 89%.

On to `Cc1cncc2cccc(S(=O)(=O)N3CCCN(C(=O)CN)C[C@H]3C)c12`, for which the residual activity turned out to be 70% in [1]; 97% in [2]; 76% in [3]; 82% in assay [4]; 67% in assay [5]; 92% in assay [14]. Besides, the residual activity in [16] turned out to be 95%; in assay [17], 82%; in assay [19], 79%; in [20] it was 72%.

As to `COc1ccc(CNc2nc(N(CCO)CCO)nc3c2ncn3C(C)C)cc1`, the residual activity was found to be 85% in [1]; 90% in assay [2]; 77% in assay [3]; 91% in [4]; 107% in assay [5]; 71% in [6]. The residual activity in assay [7] is 71%; in assay [8], 92%; in assay [9], 87%; in assay [10], 94%; in [11], 85%; in assay [12] it was 91%. The residual activity in assay [13] is 99%; in assay [14], 105%; in assay [15], 107%; in assay [16], 104%; in [17] it was 87%; in assay [18] it was 83%. Further, the figures for the residual activity in assay [19] and in assay [20] were 85% and 75%, respectively.

`CNc1cc2c(Nc3cccc(Br)c3)ncnc2cn1`: the residual activity is 48% in assay [1]; 96% in assay [2]; 103% in assay [3]; 95% in assay [4]; 75% in [5]; 96% in [6]. The residual activity in assay [7] was 61%; in [8], 135%; in [9], 71%; in assay [10], 104%; in assay [11] it was 87%; in assay [12], 70%. The residual activity came out at 56% in assay [13]; 96% in assay [14]; 78% in assay [15]; 100% in [16]; 97% in assay [17]; 98% in assay [18]. Also, the residual activity amounted to 92% in [19] and 97% in assay [20].
